KDM5B inh: KDM5B demethylase inhibition; Q9UGL1; hit rate 2.6% among 220,000; Potency, µM (top dose mostly 57.7 µM), usual class: inhibitors; KDM5B demethylase, FDH-coupled NADH fluorescence (FDH is formaldehyde dehydrogenase); active = well fitted inhibition curve with a large enough effect; also: 0% is about no effect; nearly all actives have a fitted effect of over 70% in size
Target sequence (Q9UGL1 whole entry, looked up): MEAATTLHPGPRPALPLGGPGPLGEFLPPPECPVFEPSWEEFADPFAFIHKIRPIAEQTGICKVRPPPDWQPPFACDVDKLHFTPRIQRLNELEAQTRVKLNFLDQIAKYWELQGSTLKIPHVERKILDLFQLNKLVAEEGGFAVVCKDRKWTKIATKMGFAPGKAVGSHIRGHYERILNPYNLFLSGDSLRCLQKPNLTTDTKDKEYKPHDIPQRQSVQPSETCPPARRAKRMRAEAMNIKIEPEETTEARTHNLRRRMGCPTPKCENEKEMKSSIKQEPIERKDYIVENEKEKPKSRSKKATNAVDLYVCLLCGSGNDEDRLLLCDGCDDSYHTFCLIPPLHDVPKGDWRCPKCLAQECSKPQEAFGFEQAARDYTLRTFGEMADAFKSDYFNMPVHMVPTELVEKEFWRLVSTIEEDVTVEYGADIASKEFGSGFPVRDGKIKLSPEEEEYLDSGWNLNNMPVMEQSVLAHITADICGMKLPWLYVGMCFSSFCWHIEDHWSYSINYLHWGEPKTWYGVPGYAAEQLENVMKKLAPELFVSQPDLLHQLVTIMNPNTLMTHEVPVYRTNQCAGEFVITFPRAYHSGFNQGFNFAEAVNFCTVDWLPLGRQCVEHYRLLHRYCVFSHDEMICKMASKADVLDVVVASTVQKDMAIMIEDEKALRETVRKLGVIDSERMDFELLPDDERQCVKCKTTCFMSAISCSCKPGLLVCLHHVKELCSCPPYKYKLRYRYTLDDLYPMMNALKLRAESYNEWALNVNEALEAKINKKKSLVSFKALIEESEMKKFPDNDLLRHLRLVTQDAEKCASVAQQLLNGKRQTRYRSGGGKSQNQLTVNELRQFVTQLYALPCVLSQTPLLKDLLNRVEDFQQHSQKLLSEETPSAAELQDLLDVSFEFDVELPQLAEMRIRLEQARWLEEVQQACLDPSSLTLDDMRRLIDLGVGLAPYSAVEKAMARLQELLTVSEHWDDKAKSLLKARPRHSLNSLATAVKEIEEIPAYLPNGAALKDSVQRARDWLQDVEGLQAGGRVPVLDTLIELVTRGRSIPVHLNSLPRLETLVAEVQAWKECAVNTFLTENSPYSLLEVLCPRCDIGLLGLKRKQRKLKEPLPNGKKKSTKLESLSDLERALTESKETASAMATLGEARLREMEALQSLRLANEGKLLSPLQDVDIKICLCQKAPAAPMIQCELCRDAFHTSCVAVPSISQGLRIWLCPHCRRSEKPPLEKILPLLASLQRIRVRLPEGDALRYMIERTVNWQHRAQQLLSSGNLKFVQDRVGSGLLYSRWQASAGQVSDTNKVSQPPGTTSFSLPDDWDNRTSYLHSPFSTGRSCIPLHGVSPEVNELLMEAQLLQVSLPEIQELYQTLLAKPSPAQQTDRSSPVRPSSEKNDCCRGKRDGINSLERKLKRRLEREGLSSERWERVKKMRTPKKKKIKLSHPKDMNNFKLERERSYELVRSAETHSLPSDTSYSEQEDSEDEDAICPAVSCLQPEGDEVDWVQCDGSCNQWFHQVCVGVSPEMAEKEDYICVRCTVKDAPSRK
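Here, H3K4me3 peptide (12.5 µM in substrate mix) is demethylated by KDM5BΔAP, 200 nM final, after 10 min compound exposure. Formaldehyde product is coupled through FDH (0.25 U/mL in mix) to NADH fluorescence; 30-min ΔRFU feeds dose-response curves.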
* marks the source's active call; other numbers are inactive results; i = inactive. Many of the other results were omitted from the sample, so hits are more common in it than they were. Potency is read from the fitted curve at half-maximal effect.

SMILES | KDM5B inh
Cc1oc(-c2nc(C#N)c(NC(C)C)o2)cc1S(=O)(=O)N1CCOCC1 | i
Cn1nc(C(=O)NC2CCc3nn(CC4CC4)c(=O)n3CC2)c2ccccc21 (centres undefined) | 28µM*
Cc1cc(Cn2cc3c4c(cccc42)[C@H](CC(C)C)N[C@H](C(=O)NC2CCCC2)C3)no1 | i
CN1CCN(Cc2ccc(Nc3cnc4ccc(-c5ccccc5)nn34)cc2)CC1 | i
COc1ccc(-c2nc(-c3c(C)noc3C)cc3c2cc(C)n3CCN(C)C)cn1 | 40µM*
CCC(=O)Nc1sc(C)c(C)c1C#N | i
N#Cc1cccc(N2CCC3(CC(=O)NC3=O)C2)n1 (centres undefined) | 28µM*
O=C(c1n[nH]c2c1CCCC2)N1CCc2c(nc3cc[nH]n3c2=O)C1 | 28µM*
CC(C)CCN1CCC2(CC1)COc1ccccc1C(=O)N2 | i
CCNC(=O)NC(=O)C(C)OC(=O)c1ccc2ccccc2n1 (centres undefined) | i
O=C(O)c1csc(-c2cnccn2)n1 | i
Cc1nc2cccnc2n1CC1CCCN(S(=O)(=O)c2cccc(Br)c2)C1 (centres undefined) | i
COc1ccc(N2C(=O)C(C)(C)CS2(=O)=O)cc1S(=O)(=O)N1CCc2ccccc21 | i
O=C(Cc1cccs1)Nc1cccc(-c2nc3cc(Cl)ccc3o2)c1 | i
COC(=O)CNC(=O)c1ccc(C)cc1 | i
Cc1[nH]c(=O)[nH]c(=O)c1CCC(=O)Nc1nccs1 | i
COC(=O)C(C)Oc1cc2oc(=O)cc(C)c2cc1Cl (centres undefined) | i
COc1ccccc1-c1nc2nccc(-c3ccc(Cl)cc3)n2n1 | 32µM*
COc1ccc(CCC(=O)NCC(=O)N2CCCCCNC(=O)CC2c2ccccc2)cc1 (centres undefined) | i
Cc1cc(C(=O)NC2CCCC2)c2c(C3CCCN3)noc2n1 (centres undefined) | i
O=C(NCCCN1CCCc2ccccc21)C1Cn2cccc2C(=O)N1Cc1ccccc1 (centres undefined) | i
COCC1CN(C)CC12CCN(Cc1ccc(Cl)c(F)c1)CC2 (centres undefined) | i
Cc1nccn1CCN(C)Cc1cc2n(n1)CCNC2 | i
Cc1nn2c(c1-c1cccnc1N1CCOCC1)N(Cc1ccccc1F)CCC2 | i
NC(=O)c1ccc(NC(=O)C[C@H]2NC(=O)c3ccccc3NC2=O)cc1 | i
SMILES | KDM5B inh
CN(CC(=O)C(C#N)c1ccccc1)C1CCCCC1 (centres undefined) | i
O=C(c1ccc(N2CC3CC(C2)[C@H]2CCCC(=O)N2C3)nc1)N1CCOCC1 (some centres undefined) | i
C[C@@H]1CN(C(=O)c2cc(-c3ccco3)nc3c(Cl)cccc23)C[C@]1(C)O | i
COC(=O)c1ccc(CNC(=O)c2cccc(C)c2C)cc1 | i
Cc1cc(SC(C(=O)O)c2ccccc2)ncn1 (centres undefined) | i
CCCCC1CN(c2cccc(-c3ccccc3)c2)C(=O)CN1C(=O)c1ncoc1C (centres undefined) | i
Fc1ccccc1-c1cc2c(ccn2Cc2ccncc2)c(N2CCOCC2)n1 | 28µM*
O=C(NCCCc1ccccc1)c1cc2n(n1)CC(c1ccc3c(c1)OCO3)OC2 (centres undefined) | i
CCC(=O)c1cc2c(cc1NC(=O)c1ccco1)OCCO2 | i
COc1ccc(-c2cn(C)c(=O)n3cc(COc4ccnn4C)nc23)cc1OC | 35µM*
COc1ccc(OC2CCN(C(C)=O)CC2)c(C(=O)N(C)CC2CCCCO2)c1 (centres undefined) | i
COc1cc(C=O)c(Br)cc1OC(C)C | i
CN(C)C[C@@H]1CN(c2ncccn2)C[C@H]1NC(=O)c1cccn1C | 28µM*
O=C(CCc1ncc(-c2ccc(Cl)cc2)o1)Nc1ccc2ccccc2c1 | i
O=C(NCc1ccccn1)c1cc(F)cc(F)c1 | i
CC(=O)Nc1cc(C(=O)N2CCC(C)CC2)c2ccc(C)nc2c1 | 22µM*
CCCCNC(=O)CN1CCN(c2ccc(NS(=O)(=O)c3cccs3)cc2C(=O)O)CC1 | i
O=C1NC2(CCCN(C(=O)c3ccccc3)C2)COc2ccccc21 (centres undefined) | i
O=C(Nc1ccc(OCc2ccccc2)cc1)c1ccc[n+]([O-])c1 | i
CN(C)c1ccc(C(=O)Nc2cnc3ccccc3c2)cc1 | i
Cc1ccc(C)c(C(=O)NCc2nnc3cc(-c4nc(C(C)C)no4)ccn23)c1 | 14µM*
COCCNC(=O)c1cc(C)nc2onc(C3CCNC3)c12 (centres undefined) | i
O=C(CCCc1ccccc1)N1C[C@@H](CO)[C@H](c2nc(C3CC3)no2)C1 | i
COC(=O)c1ccc(CNC(=O)C2Cc3ccccc3O2)cc1 (centres undefined) | i
COc1ccc2[nH]c(C)c(C(=O)CN3CCCCC3C)c2c1 (centres undefined) | i
SMILES | KDM5B inh
CCOP(=O)(OCC)c1nc(Cc2ccccc2)oc1NCc1ccc2c(c1)OCO2 | i
COc1ccccc1-c1nc2nccc(-c3ccc4c(c3)OCCCO4)n2n1 | 14µM*
CC(=O)Nc1cccc(-c2cc3c(ccn3C)c(C(=O)NCCc3cnc[nH]3)n2)c1 | i
CC(C)c1nc2nccc(-c3ccc(F)cc3)n2n1 | 28µM*
COc1ccccc1C(=O)NC1CCN(c2cn[nH]c(=O)c2)CC1 | i
COc1ccc(NC(=O)c2cc(-c3cccnc3)nc3ccccc23)cc1 | i
CCCCc1ncc(-c2c(-c3ccccc3)ncn2CCCn2ccnc2)[nH]1 | i
COc1cc(CNC(=O)Cc2ccc(Cl)cc2)ccn1 | i
CC1=C[C@@H](CN2CCN(CCO)CC2)[C@H](C(C)C)C[C@H]1Cc1nnc(-c2ccncc2)o1 | i
CC(C)n1nc(C(=O)OCc2nc(N)nc(Nc3ccccc3)n2)c2ccccc2c1=O | i
c1ccc(Nc2cc3c(cn2)CN(Cc2cnc[nH]2)CCN3)cc1 | i
O=C(c1ccc(Cl)cc1)N1CC2(CCN(C3COC3)CC2)Cc2ccccc21 | i
O=C(NCc1ccnc2[nH]ccc12)c1cncc(Br)c1 | i
Cc1cc(NC(=O)Cc2ccsc2)ccc1N1CCCC1=O | i
Cc1ccc(NC(=O)c2sc3nc(-c4ccc(F)cc4)cn3c2C)cc1Cl | i
CN1CC(=O)N(c2ccccc2F)Cc2c(NCCCc3ccccc3)ncnc21 | i
Cn1ccc(C(=O)N2CC(COc3ccccc3)C3(C2)CN(c2ccccc2)C3)n1 (centres undefined) | i
CSCCC(=O)N1CCC2(CCN(Cc3ccccn3)CC2)C(CO)C1 (centres undefined) | i
COc1ccc(-c2nn(-c3ccccc3C)c(OC(C)=O)c2-c2ccc(NC(C)=O)cc2)cc1OC | 28µM*
COc1ccc(CCC(=O)N(C)C2CCc3nnc(C)n3CC2)cc1OC (centres undefined) | i
Cc1ccc(CS(=O)CCC(=O)Nc2ccccc2)cc1 (centres undefined) | i
CCOCCOC(=O)C(C)Oc1ccc2c(=O)c(-c3ccccc3OC)c(C(F)(F)F)oc2c1 (centres undefined) | i
O=S(=O)(c1cccc(Cl)c1)N1CCN(Cc2coc(-c3cccs3)n2)CC1 | i
